Laboratory results: PubChem BioAssay (NCATS)
Records with an inconclusive call do not appear. Activity calls are given as the source filed them. Unless noted, the call rests on the fitted dose curve; in most records, active means well fitted curve in the direction sought with a large enough effect; inconclusive means small, poorly fitted or top-dose-only effect, or another doubt; inactive means no such curve, though single readings can be large; an effect the other way counts as inactive or inconclusive.

What was measured:
[1] = Viability counterscreen for antagonist of constitutive androstane receptor (CAR) against the NCATS DSHEA and TCM libraries (AID 1794837);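 further: compound exposure lasted 24 h before viability reading; 0% is about no effect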
Summary of the method: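 Cell viability, CellTiter-Fluor, Ex/Em 405/540 nm, 1 h at 37C. HepG2-CYP2B6-hCAR, 2,500 cells/well; cpds + CITCO 48 uM final (antagonist mode), 24 h, 37C/5% CO2.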

[2] = Viability counterscreen for agonist of constitutive androstane receptor (CAR) against the NCATS DSHEA and TCM libraries (AID 1794838); further: 0% is about no effect
Summary of the method: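 Viability by CellTiter-Fluor fluorescence, 405/540 nm, after 1 h at 37C. HepG2-CYP2B6-hCAR cells were exposed 24 h to test substances in presence of 0.75 uM PK11195 (final).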

[3] = molecular target: Nuclear receptor subfamily 1 group I member 3 (Homo sapiens) (UniProt Q14994); assay: Primary qHTS for agonist of constitutive androstane receptor (CAR) against the NCATS DSHEA and TCM libraries (AID 1794839);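 further: HepG2 cells expressing human CAR with a CYP2B6 reporter plus PK11195 antagonist; 0% is about no effect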
Summary of the method: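 Luminescence from ONE-Glo luciferase was the agonist read-out in HepG2-CYP2B6-hCAR cells exposed 24 h to test substances. Wells also held the CAR antagonist PK11195 at 0.75 µM final. Viability was by CellTiter-Fluor fluorescence.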

[4] = HepG2 viability counterscreen (readout 2: ATP content) against the NCATS DSHEA and TCM libraries (AID 1794840); further: 0% is about no effect
Summary of the method: (§1)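 1,000 HepG2 cells/well, 4 h attach; compounds ~24 h, 37C/5% CO2. Readout 1: GF-AFC 25 uM final, 30 min, fluorescence 380/510 nm. Readout 2: CellTiter-Glo, 30 min RT, luminescence.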

[5] = HepG2 viability counterscreen (readout 1: protease activity) against the NCATS DSHEA and TCM libraries (AID 1794841);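 further: cells exposed to compounds for about 24 h before the protease read; 0% is about no effect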
Summary of the method: as §1

[6] = molecular target: Cytochrome P450 2D6 (Homo sapiens) (UniProt P10635); assay: qHTS for inhibitors of CYP2D6 against the NCATS DSHEA and TCM libraries (AID 1919972); further: on the % scale 0 is the no-effect control and ±100 the full control effect
Summary of the method: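 CYP2D6 enzyme with pro-luciferin substrate in manufacturer buffer (typically 100 mM KPO4), preincubated 15 min RT with substances (most at 19.5 nM upward); NADPH regeneration system (1x) started 30–45 min RT reaction; P450-Glo luminescence read after 30 min; quinidine as intraplate control.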

[7] = KB-3-1 P-gp reporter qHTS against the NCATS DSHEA and TCM libraries (AID 1919975); further: 0% is about no effect
Summary of the method: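 CellTiter-Glo luminescence viability readout; KB-3-1 parental cells, 500/well, attached ~4 h, then compound for ~72 h, 37C, 5% CO2. Bortezomib intraplate control.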

[8] = qHTS Counterscreen for compound interference against the NCATS DSHEA and TCM libraries (AID 1919978); details: firefly luciferase detection reagent interference, luminescence;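 further: compounds preincubated with 1 µM D-luciferin or buffer before detection reagent; % of control where 0% means no effect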
Summary of the method: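 Luminescence counterscreen for detection-kit interference: compounds at 19.5 nM–39.8 uM final, 15 min RT with 1 uM D-luciferin or buffer only; detection reagent added, 30 min RT, then read.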

[9] = Dual reporter qHTS for agonist of Pregnane X Receptor (hPXR) against the NCATS DSHEA and TCM libraries: Fluorescence readout (AID 1920058); further: 0% is about no effect
Summary of the method: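 Cells were plated at 2000 per well and allowed to attach for 5 h. Test substances were pinned in and incubated roughly 24 h. CellTiter-Fluor was then added and fluorescence measured after 1 h.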

[10] = molecular target: Nuclear receptor subfamily 1 group I member 2 (Homo sapiens) (UniProt O75469); assay: Dual reporter qHTS for agonist of Pregnane X Receptor (hPXR) against the NCATS DSHEA and TCM libraries: Luminescence readout (AID 1920059); further: potency means the concentration at half of the fitted maximal effect; on activation: 0% is about no effect
Summary of the method: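 hPXR-Luc HepG2 cells, 2000/well in 5% charcoal-stripped FBS medium, attached 5 h, then exposed 24 h at 37C to compounds. Viability by CellTiter-Fluor, then luciferase luminescence with ONE-Glo.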

[11] = molecular target: Nuclear receptor subfamily 1 group I member 2 (Homo sapiens) (UniProt O75469); assay: Dual reporter qHTS for antagonist of Pregnane X Receptor (hPXR) against the NCATS DSHEA and TCM libraries: Luminescence Readout (AID 1920060);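 further: HepG2 cells carrying hPXR luciferase reporter stimulated with rifampicin at 2 µM; 0% is about no effect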
Summary of the method: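 Antagonist mode: rifampicin 2 uM final co-added with compounds to hPXR-LucHepG2 cells for 24 h at 37C. Viability by CellTiter-Fluor, Ex/Em 405/540 nm, 1 h; reporter by ONE-Glo luminescence.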

[12] = molecular target: Lysosomal acid glucosylceramidase (Homo sapiens) (UniProt P04062); assay: Glucocerebrosidase-p2 (AID 348; in the data active means potency below about 10 µM; further: potency means the concentration at half of the fitted maximal effect); details: purified GBA, blue fluorogenic substrate, 40 min
Summary of the method: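 Normal human glucocerebrosidase (0.2 nM) with blue fluorogenic substrate (80 uM final) in citrate/phosphate pH 5.9 with 10mM sodium taurocholate, 0.01% tween-20; 40 min RT, NaOH/glycine stop; fluorescence Ex 365/Em 440; AC50 from a titration from 0.6 nM upwards.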

[13] = AP1 Signaling Pathway (AID 357; active means well fitted curve in either direction with a large enough effect, not every such curve was filed as active;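 further: ME-180 reporter cells stimulated with EGF at its EC50 level; on the % scale 0 is the no-effect control and ±100 the full control effect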); details: ME-180 (cervical carcinoma) AP-1-bla reporter, EGF-induced, beta-lactamase ratio, 5 h; at 7.69 µM (top of the series) unless noted
Summary of the method: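 Cells are seeded overnight, exposed to compound titrations and an EC50 level of EGF for 5 hours at 37 °C, then loaded with CCF4 dye for 2.5 hours. Beta-lactamase activity under the AP-1 element is read as a blue/green ratio.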

[14] = NFAT Signaling Pathway (AID 444; active means well fitted curve in either direction with a large enough effect, not every such curve was filed as active;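 further: carbachol stimulus at about its EC50 of 1 µM final; on the % scale 0 is the no-effect control and ±100 the full control effect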); details: Jurkat NFAT-bla M1, carbachol, beta-lactamase ratio, 5 h; at 7.69 µM (top of the series) unless noted
Summary of the method: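 Jurkat cells with NFAT-driven β-lactamase reporter and co-expressed M1 receptor, stimulated with carbachol (final 1 uM, ~EC50), compound titration, 5 h at 37 °C. CCF4 loaded 1 h at RT; 460/530 nm ratio gave %activity and AC50.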

[15] = Stat Signaling Pathway (AID 446; active means well fitted curve in either direction with a large enough effect, not every such curve was filed as active;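 further: ME-180 cervical cancer cells given 40 pM IL-6 alongside compound; SIE-controlled beta-lactamase reporter measured as 460/530 nm FRET emission ratio; on the % scale 0 is the no-effect control and ±100 the full control effect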)
Summary of the method: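 Compound effects on IL-6-induced STAT reporter activity were measured in ME-180 cells. After overnight culture, cells were co-treated with 40 pM IL-6 for 5 hrs before beta-lactamase substrate loading at room temperature.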

[16] = molecular target: Glucocorticoid receptor (Homo sapiens) (UniProt P04150); assay: GR-EFC Redistribution (AID 451; calls by dose curve; further: potency means the concentration at half of the fitted maximal effect); details: CHO-K1 GR-EFC translocation, beta-gal luminescence, 2 h
Summary of the method: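 CHO-K1 cells expressing nuclear EA and GR-ED fragments of b-gal; compounds titrated up to 46 uM final, 2 h at 37 C. GR nuclear translocation read as complemented b-gal luminescence after 1 h RT detection.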

[17] = molecular target: Mitogen-activated protein kinase 10 (Mus musculus) (UniProt Q61831); assay: JNK3 AlphaScreen Assay (AID 530; active means well fitted curve in either direction with a large enough effect, not every such curve was filed as active)
Summary of the method: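 Activity was read by AlphaScreen after JNK3-containing HepG2 lysate (cytokine pre-activated) phosphorylated biotinylated GST-cJun with 10 uM ATP at room temperature. Phospho-Ser73 cJun antibody with Protein-A acceptor beads provided detection.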

[18] = molecular target: 3',5'-cyclic-AMP phosphodiesterase 4B (Homo sapiens) (UniProt Q07343); assay: qHTS Assay for Inhibitors of PDE-IV (AID 607; active means well fitted activation curve with a large enough effect in the main read-out, with a control signal flat, not every such curve was filed as active; further: % of control where 0% means no effect)
Summary of the method: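 ACTOne HEK293 cells carry a modified cAMP-gated CNG channel and express endogenous PDE4; plated 1000 cells/well, compounds up to 22.9 uM final. Membrane-potential dye fluorescence (ex 535/em 590) was read; parental cells received 10 uM forskolin + 100 uM RO 20-1724.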

[19] = molecular target: Ubiquitin carboxyl-terminal hydrolase 1 (Homo sapiens) (UniProt O94782); assay: Inhibitors of USP1/UAF1: Pilot qHTS (AID 504865);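 further: rhodamine fluorescence freed from ubiquitin-rhodamine substrate followed over time; top concentration of the series differs between compounds; on the % scale 0 is the no-effect control and ±100 the full control effect; nearly all actives have a fitted effect of over 35% in size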
Summary of the method: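 1nM USP1/UAF1 + cpd, 15 min RT; start w/ Ub-Rho 150nM final; kinetic FL 480/540 nm, 6 reads q60 s. Buffer 50mM HEPES pH 7.8, 0.5mM EDTA, 1mM TCEP, 0.01% Tween-20, 0.1 mg/ml BSA.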

[20] = molecular target: Glucocorticoid receptor (Homo sapiens) (UniProt P04150); assay: GR-GFP Redistribution (AID 450;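 active means compounds whose dose series gives a full or clear partial fitted curve of increased nuclear translocation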; further: potency means the concentration at half of the fitted maximal effect); details: U2OS GR-GFP nuclear translocation, laser cytometry, 2 h

Chain of Ubiquitin carboxyl-terminal hydrolase 1 (Homo sapiens) (O94782 whole entry, looked up): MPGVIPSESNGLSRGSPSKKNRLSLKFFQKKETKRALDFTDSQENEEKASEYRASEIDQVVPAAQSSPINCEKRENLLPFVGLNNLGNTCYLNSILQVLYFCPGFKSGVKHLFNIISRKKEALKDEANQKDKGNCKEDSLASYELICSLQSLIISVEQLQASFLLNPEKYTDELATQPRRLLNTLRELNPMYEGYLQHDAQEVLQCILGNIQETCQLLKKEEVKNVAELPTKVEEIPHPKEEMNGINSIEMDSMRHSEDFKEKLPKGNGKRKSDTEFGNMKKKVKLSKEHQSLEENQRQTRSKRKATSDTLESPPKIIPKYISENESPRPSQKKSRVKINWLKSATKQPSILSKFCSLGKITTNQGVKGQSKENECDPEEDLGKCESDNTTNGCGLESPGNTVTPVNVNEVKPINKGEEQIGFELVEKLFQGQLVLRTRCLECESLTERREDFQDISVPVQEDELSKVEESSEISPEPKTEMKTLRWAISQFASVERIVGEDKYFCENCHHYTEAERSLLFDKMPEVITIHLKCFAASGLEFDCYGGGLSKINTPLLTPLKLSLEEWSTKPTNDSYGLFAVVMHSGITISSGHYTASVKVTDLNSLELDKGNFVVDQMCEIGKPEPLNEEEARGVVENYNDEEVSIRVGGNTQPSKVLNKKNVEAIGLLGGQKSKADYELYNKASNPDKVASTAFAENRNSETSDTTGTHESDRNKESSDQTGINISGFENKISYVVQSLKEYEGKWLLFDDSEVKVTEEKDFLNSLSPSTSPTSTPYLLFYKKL
Chain of Cytochrome P450 2D6 (Homo sapiens) (P10635 whole entry, looked up): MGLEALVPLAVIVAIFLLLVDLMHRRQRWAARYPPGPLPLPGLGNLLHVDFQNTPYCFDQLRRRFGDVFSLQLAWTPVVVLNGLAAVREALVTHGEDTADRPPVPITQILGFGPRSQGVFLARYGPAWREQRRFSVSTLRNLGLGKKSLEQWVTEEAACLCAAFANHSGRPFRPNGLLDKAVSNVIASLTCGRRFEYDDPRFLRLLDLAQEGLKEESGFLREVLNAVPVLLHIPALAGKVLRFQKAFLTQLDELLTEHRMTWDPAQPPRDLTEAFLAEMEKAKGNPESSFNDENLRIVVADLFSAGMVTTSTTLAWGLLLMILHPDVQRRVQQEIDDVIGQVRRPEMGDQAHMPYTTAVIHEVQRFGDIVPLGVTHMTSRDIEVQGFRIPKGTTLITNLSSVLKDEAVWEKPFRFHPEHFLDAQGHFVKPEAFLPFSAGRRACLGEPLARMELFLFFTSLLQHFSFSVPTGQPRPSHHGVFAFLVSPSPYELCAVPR
Chain of Nuclear receptor subfamily 1 group I member 3 (Homo sapiens) (Q14994 whole entry, looked up): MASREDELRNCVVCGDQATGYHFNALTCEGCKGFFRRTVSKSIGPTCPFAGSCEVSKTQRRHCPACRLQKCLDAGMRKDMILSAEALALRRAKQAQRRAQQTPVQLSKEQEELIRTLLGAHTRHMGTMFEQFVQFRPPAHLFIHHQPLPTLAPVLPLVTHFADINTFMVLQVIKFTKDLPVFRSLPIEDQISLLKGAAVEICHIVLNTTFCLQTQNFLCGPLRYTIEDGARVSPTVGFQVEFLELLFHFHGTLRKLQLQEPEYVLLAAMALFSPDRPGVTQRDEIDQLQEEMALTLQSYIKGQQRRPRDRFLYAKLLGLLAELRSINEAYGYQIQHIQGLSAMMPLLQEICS
Chain of Glucocorticoid receptor (Homo sapiens) (P04150 whole entry, looked up, the tested form may be a part): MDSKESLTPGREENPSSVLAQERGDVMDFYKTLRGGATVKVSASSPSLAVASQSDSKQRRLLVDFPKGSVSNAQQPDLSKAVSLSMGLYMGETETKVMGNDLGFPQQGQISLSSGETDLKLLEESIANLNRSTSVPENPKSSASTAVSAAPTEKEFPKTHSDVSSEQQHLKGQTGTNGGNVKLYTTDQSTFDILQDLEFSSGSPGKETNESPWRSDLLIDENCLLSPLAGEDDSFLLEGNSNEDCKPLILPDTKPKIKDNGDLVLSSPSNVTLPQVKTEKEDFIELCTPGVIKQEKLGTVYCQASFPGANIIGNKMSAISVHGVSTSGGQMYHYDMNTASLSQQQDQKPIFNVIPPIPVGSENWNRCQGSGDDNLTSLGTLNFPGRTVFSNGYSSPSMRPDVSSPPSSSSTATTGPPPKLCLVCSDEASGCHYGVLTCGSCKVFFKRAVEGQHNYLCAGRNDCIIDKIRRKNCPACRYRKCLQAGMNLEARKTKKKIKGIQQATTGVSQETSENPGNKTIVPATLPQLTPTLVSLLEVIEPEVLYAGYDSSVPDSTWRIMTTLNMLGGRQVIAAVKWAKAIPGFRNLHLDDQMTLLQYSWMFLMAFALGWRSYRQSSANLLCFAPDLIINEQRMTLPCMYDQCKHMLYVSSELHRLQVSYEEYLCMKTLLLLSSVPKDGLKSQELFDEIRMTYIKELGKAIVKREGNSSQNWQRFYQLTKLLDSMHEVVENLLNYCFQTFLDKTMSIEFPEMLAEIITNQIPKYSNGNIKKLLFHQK
Chain of Lysosomal acid glucosylceramidase (Homo sapiens) (P04062 whole entry, looked up): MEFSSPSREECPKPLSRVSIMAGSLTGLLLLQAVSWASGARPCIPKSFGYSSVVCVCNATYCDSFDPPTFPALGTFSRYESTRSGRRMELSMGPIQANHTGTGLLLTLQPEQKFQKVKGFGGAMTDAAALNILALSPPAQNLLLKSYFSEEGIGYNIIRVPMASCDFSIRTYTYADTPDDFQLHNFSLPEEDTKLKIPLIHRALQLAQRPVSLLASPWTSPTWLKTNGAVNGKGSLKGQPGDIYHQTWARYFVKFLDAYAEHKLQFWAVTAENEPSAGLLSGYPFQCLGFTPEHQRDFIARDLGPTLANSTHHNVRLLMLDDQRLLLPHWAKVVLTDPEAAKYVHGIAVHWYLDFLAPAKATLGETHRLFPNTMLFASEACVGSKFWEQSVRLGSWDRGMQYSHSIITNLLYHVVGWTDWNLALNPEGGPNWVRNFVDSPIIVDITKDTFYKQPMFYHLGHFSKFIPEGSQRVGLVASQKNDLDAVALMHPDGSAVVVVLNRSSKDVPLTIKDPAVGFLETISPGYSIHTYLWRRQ
Chain of Nuclear receptor subfamily 1 group I member 2 (Homo sapiens) (O75469 whole entry, looked up): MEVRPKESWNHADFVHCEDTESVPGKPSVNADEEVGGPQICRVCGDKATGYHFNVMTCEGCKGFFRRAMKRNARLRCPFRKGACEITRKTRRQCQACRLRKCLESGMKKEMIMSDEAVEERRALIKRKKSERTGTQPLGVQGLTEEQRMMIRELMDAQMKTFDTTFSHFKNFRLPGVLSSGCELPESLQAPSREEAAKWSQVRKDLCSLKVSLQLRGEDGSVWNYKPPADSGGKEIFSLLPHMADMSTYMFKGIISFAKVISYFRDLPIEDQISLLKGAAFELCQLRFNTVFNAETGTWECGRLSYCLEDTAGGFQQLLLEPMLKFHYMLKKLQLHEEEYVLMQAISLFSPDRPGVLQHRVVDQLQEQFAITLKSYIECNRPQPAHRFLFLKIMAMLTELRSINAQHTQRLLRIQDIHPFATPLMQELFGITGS
Chain of 3',5'-cyclic-AMP phosphodiesterase 4B (Homo sapiens) (Q07343 whole entry, looked up): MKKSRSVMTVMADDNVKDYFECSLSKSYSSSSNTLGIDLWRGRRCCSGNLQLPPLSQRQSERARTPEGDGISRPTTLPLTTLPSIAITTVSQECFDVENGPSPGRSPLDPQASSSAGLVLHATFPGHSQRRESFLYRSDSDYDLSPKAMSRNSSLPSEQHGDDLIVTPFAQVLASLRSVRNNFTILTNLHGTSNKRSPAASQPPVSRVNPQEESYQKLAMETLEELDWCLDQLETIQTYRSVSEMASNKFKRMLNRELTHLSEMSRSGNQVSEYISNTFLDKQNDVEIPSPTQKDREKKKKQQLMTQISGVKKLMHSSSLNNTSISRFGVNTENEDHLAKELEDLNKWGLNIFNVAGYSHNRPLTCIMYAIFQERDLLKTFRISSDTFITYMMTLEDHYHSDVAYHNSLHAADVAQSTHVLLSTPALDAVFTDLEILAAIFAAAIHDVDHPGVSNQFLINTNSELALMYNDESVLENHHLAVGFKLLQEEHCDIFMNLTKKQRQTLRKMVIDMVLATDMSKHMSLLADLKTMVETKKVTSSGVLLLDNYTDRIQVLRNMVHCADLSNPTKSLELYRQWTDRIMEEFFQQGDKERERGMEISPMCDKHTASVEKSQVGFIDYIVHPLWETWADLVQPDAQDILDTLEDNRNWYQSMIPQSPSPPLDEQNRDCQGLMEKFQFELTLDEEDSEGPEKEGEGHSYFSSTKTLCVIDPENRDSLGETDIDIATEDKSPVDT

C=C1CC[C@H](O)C/C1=C\C=C1/CCC[C@]2(C)[C@@H]([C@H](C)CC[C@H](C)C(C)C)CC[C@@H]12
inactive: outcome [1] | outcome [2] | Potency [3] | outcome [4] | outcome [5] | Potency [6] | outcome [7] | max response [8] -0.676% | outcome [9] | outcome [11]
active: Potency [10] 28.2 µM

CC(C)(O)[C@@H]1CC[C@](C)([C@@H]2[C@H](O)C[C@]3(C)C4C[C@@H](O[C@H]5O[C@@H](CO)[C@H](O)[C@@H](O)[C@@H]5O)C5C(C)(C)[C@H](O[C@H]6OC[C@H](O)[C@@H](O)[C@@H]6O)CC[C@]56CC46CC[C@@]23C)O1 (stereo partly drawn)
inactive: outcome [1] | outcome [2] | Potency [3] | outcome [4] | outcome [5] | Potency [6] | outcome [7] | max response [8] 1.31% | outcome [9] | Potency [10] | outcome [11]

OCCc1ccc(O)cc1
inactive: outcome [1] | outcome [2] | Potency [3] | outcome [4] | outcome [5] | Potency [6] | outcome [7] | max response [8] -3.57% | outcome [9] | Potency [10] | outcome [11]

COc1ccc2[nH]cc(CCNc3ncncc3-c3ccccc3OC)c2c1
inactive: Potency [12] > 11.4 µM | activity change, negative = inhibition [13] -16.8% | activity change, negative = inhibition [14] -9.5% | outcome [15] | Potency [16] > 46 µM | Potency [17] | Potency [18] | Potency [19]

CN(C)C(=O)c1ccc(-c2nc(N3CCOCC3)c3ccccc3n2)cc1
inactive: Potency [12] > 11.4 µM | activity change, negative = inhibition [13] 0.443% | activity change, negative = inhibition [14] 21.6% | outcome [15] | Potency [20] > 46 µM | Potency [16] > 46 µM | Potency [17] | Potency [18] | Potency [19]

CCNc1ncc2nc(-c3ccccc3)c(=O)n(CCC#N)c2n1
inactive: Potency [12] > 11.4 µM | activity change, negative = inhibition [13] -3.6% | activity change, negative = inhibition [14] 27.9% | Potency [20] > 9.22 µM | Potency [16] > 46 µM | Potency [17] | Potency [19]

CCCCCC(=O)CC
inactive: outcome [1] | outcome [2] | Potency [3] | outcome [4] | outcome [5] | Potency [6] | outcome [7] | max response [8] -3.61% | outcome [9] | Potency [10] | outcome [11]

C=C/C(C)=C/C/C=C(\C)CCC=C(C)C
inactive: outcome [1] | outcome [2] | Potency [3] | outcome [4] | outcome [5] | Potency [6] | outcome [7] | max response [8] 2.78% | outcome [9] | outcome [11]
